This passage reports viability results from PubChem BioAssay AID827 (SRMLSC, 2007).

Each structure is given as a SMILES string. About 1,700 (1.2%) of roughly 140,000 compounds were called active. The sample holds actives, similar compounds and a random draw of the others, so the mix is not that of the screen.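 Rule for the calls: active = viability at or below a set limit, 4 SD under the median of all tested compounds (cut at about 3.7% in these data); inactive = the rest.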

The nature of this assay: viability loss in PTEN-deleted colon tumor cells – cell-based, HCT116, CellTiter-Glo, primary screen (AID 827).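 Note: PTEN knockout HCT116 line with beta catenin targeted HCT116 as companion control.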 The following applies: HCT116 PTEN-null viability, 60 h, at 10 µM, stronger effect = lower value. Background: ATP-based viability assays read luminescence as a measure of living cells.
Turning to `CC1=CC(C)(C)Nc2ccc(OC(=O)C(Cc3ccccc3)N3C(=O)C4CCCCC4C3=O)cc21` (configuration not stated), the viability (in general, a read-out of living cells in per cent, often relative to untreated cells) was 45.7% (inactive).

Turning to `O=c1[nH]n(-c2cccc(Cl)c2)c2ncccc12`, the viability was 95.2% (inactive).

With `Cc1cc(F)ccc1S(=O)(=O)N1CCCOC1CNC(=O)C(=O)NCCC1=CCCCC1` (configuration not stated), the viability is 93.5% (inactive).

As to `COC(=O)NNC(=O)C1CCC(C)CC1` (configuration not stated), the viability was 97% (inactive).

In the case of `O=C1C2C3C=CC(C4CC34)C2C(=O)N1c1nccs1` (configuration not stated), the viability was 101% (inactive).

For the molecule `COc1ccc(C(=O)O/N=C(\N)Cc2ccc(Cl)cc2Cl)cc1OC`, the viability is 69.4% (inactive).

For the molecule `CC(C)Nc1nnc(SCC(=O)/C=C2\N(C)c3ccccc3C2(C)C)s1`, the viability is 79% (inactive).

On to `Cc1ccc(-n2c(SCC(=O)N/N=C/C=C/c3ccccc3[N+](=O)[O-])nc3ccccc3c2=O)cc1`, for which the viability was 85.4% (inactive).

Turning to `CC(CNc1ccc([N+](=O)[O-])c2cccnc12)Nc1c([N+](=O)[O-])cc(C(F)(F)F)cc1[N+](=O)[O-]` (configuration not stated), the viability is 62.8% (inactive).

For `O=C(NC(Nc1nc2ccc([N+](=O)[O-])cc2s1)(C(F)(F)F)C(F)(F)F)c1ccccc1`, the viability was 1.46% (active).

Turning to `COc1cc(/C=C2\SC(=S)N(Nc3ncc(C(F)(F)F)cc3Cl)C2=O)cc(OC)c1OC`, the viability was 88.8% (inactive).

On to `CC1=CC(C)(C)Nc2ccc(OC(=O)CN3C(=O)C4CCCCC4C3=O)cc21` (configuration not stated), for which the viability is 0.76% (active).

Regarding `C=CCNC(=O)c1ccccc1NC(=O)c1ccc(Cl)c(S(=O)(=O)Nc2cccc(C)c2C)c1`, the viability was 55.4% (inactive).

In the case of `O=[N+]([O-])c1cccc(S(=O)(=O)N2CCCCCC2)c1`, the viability is 86.5% (inactive).

For the molecule `COc1ccc(C2CC(c3ccccc3)=NN2C(=O)c2ccc(Cl)c([N+](=O)[O-])c2)cc1` (configuration not stated), the viability is 10.4% (inactive).

As for `Cc1cc2oc(C(=O)Nc3c(C)n(C)n(-c4ccccc4)c3=O)c(C)c2cc1Cl`, the viability was 85% (inactive).

Turning to `CC(NC(=O)c1cccc2ccccc12)c1ccc2c(c1)CCCC2` (configuration not stated), the viability was 25.1% (inactive).

Regarding `COc1ccc2nc(Nc3nc4cc5c(cc4s3)OCCO5)sc2c1`, the viability was 94.9% (inactive).

`Cc1ccc(/C=N\n2c(-c3ccccc3)n[nH]c2=S)s1`: the viability was 109% (inactive).

With `CNC(=S)N/N=C/c1cn(Cc2ccc(C)cc2)c2ccccc12`, the viability is 49.9% (inactive).

For `CC(=O)c1c(C)[nH]c(C(=O)OCC(=O)Nc2sc3c(c2C#N)CCCC3)c1C`, the viability was 66.9% (inactive).

Consider `CCOc1cc(/C=N/NC(=O)OC)ccc1OCCSc1ccc(Cl)cc1`, for which the viability is 93.7% (inactive).

On to `S=c1[nH]nc(-c2cccnc2)n1/N=C/C(Cl)=C\c1ccccc1`, for which the viability is 8.01% (inactive).

Take `O=C(NCCN1CCN(Cc2ccccc2)CC1)c1cc2c(=O)[nH]c3ccccc3c2s1`: the viability was 2.62% (active).

In the case of `O=C(Nc1ccccc1F)c1ccccc1-c1ccccc1`, the viability was 87% (inactive).

Take `Cc1c(Cl)cnc(NC(=O)COC(=O)c2ccc(S(=O)(=O)NCc3ccco3)cc2)c1Cl`: the viability was 85.2% (inactive).

Regarding `Cc1cc(C)c2nc3nc(C)cc(C)c3c(N)c2c1`, the viability is 2.26% (active).

As for `Cc1ccc(C(=O)N2CC(=O)Nc3ccccc32)o1`, the viability was 100% (inactive).

For the molecule `CCn1c(SCc2ccc(C)cc2)nnc1-c1nn(-c2ccccc2)ccc1=O`, the viability was 87.8% (inactive).

As to `O=C(CCCN1C(=O)c2cccc3cccc(c23)C1=O)N1CCN(Cc2ccc3c(c2)OCO3)CC1`, the viability is 89.4% (inactive).

With `O=C1OC(c2ccc(Cl)cc2)=N/C1=C\c1cccnc1`, the viability was 90.6% (inactive).

On to `O=C(NNC1=NCCC1)c1cccc(S(=O)(=O)N2CCCCC2)c1`, for which the viability was 96.7% (inactive).

Consider `Cc1cccc(C(=O)OCC(=O)Nc2sc3c(c2C#N)CCC3)c1`, for which the viability is 95.8% (inactive).

Take `CCc1ccc(-c2nn(-c3ccccc3)cc2CSC(=N)N)cc1`: the viability is 1.62% (active).

On to `NC1=C([N+](=O)[O-])C(c2ccccc2)C2=C(CCCC2=O)O1` (configuration not stated), for which the viability was 95.7% (inactive).

For `COc1cccc2c1CCC(NC(C)=O)C2=O` (configuration not stated), the viability was 86% (inactive).

In the case of `CSc1nc(N)c(C#N)c(-c2ccccc2Cl)c1C#N`, the viability is 86.3% (inactive).

`O=C(CC(O)(C(F)(F)F)C(F)(F)F)Nc1ccc(Cl)c(Cl)c1`: the viability is 2.05% (active).

Regarding `CN(Cc1ccccc1)Cc1ccccc1F`, the viability was 101% (inactive).

In the case of `CCCNC(=O)NC(=O)COC(=O)CC(NC(N)=O)c1ccc(Cl)cc1` (configuration not stated), the viability is 103% (inactive).

For `CCCN=C1NC(=O)C(CC(=O)NCCc2ccc(OC)c(OC)c2)S1` (configuration not stated), the viability is 96.5% (inactive).

Turning to `O=C(COc1ccc(/C=N/NC(=O)c2ccc(O)cc2)cc1)Nc1ccc([N+](=O)[O-])cc1`, the viability is 60.2% (inactive).

With `COc1ccc(/C(N)=N/OC(=O)CCCc2ccccc2)cc1`, the viability was 94.9% (inactive).

Take `CN1CCN(CCCNC(=O)c2cc3c(=O)oc4ccccc4c3s2)CC1`: the viability was 109% (inactive).

In the case of `CCOC(=O)c1c(/N=C/c2cc(C)ccc2O)sc2c1CCC2`, the viability is 91.9% (inactive).

As to `CCC(C)(NC(=O)c1ccccn1)C(=O)NC1CCCCC1` (configuration not stated), the viability was 105% (inactive).

Take `Cc1noc(COc2ccccc2OCC(O)CNC(C)(C)C)n1` (configuration not stated): the viability is 98.8% (inactive).

For `CC(C)=C(NC(=O)c1ccccc1)C(=O)N/N=C(\C)c1ccccc1O`, the viability is 88.4% (inactive).

Consider `N=c1c2c(-c3ccccc3)c(-c3ccccc3)n(Cc3ccccc3)c2ncn1CCCO`, for which the viability was 1.76% (active).

On to `Cc1noc(C)c1COC(=O)c1cc2ccccc2cc1O`, for which the viability was 86.5% (inactive).

In the case of `NC(N)=N/N=C/c1ccc(OCc2ccc(Cl)cc2Cl)cc1`, the viability is 1.56% (active).

Turning to `COC(=O)c1ccc(C(=O)OC)c(NC(=S)N2CCN(c3cc(Cl)ccc3C)CC2)c1`, the viability is 90.3% (inactive).

Regarding `CSCCC(NC(=O)COc1ccccc1)C(=O)Nc1ccc(C)cc1` (configuration not stated), the viability is 96.1% (inactive).

On to `C/C(=N/NC(=O)C1COc2ccccc2O1)c1ccco1` (configuration not stated), for which the viability was 96.5% (inactive).

With `COc1cccc(CNCCc2c[nH]c3ccccc23)c1OCc1ccccc1F`, the viability is 1.43% (active).

Consider `CCOC(=O)c1c(C)[nH]c(=S)c(C#N)c1-c1ccccc1`, for which the viability was 102% (inactive).

On to `O=C(Nc1cccc2ccccc12)c1onc2c1CCCC2`, for which the viability was 0.29% (active).

`N=C(N)SCc1cccc2ccccc12`: the viability was 87.8% (inactive).

On to `Cc1ccccc1C(CC(=O)c1cccs1)C(C#N)C#N` (configuration not stated), for which the viability was 3.71% (active).

In the case of `COc1ccc(-c2cc(C(=O)NC(Cc3c[nH]c4ccccc34)C(=O)O)c(C)o2)cc1OC` (configuration not stated), the viability was 99.7% (inactive).

For the molecule `N=c1c2c(-c3ccccc3)c(-c3ccccc3)oc2ncn1Cc1ccco1`, the viability was 54.2% (inactive).

In the case of `CSc1nc2ccccc2cc1/C=C(\C#N)c1ccc(Cl)cc1Cl`, the viability was 3.51% (active).

In the case of `COc1cccc(NC(=O)c2ccc(Cn3cc([N+](=O)[O-])cn3)o2)c1`, the viability was 86.8% (inactive).

Regarding `CC1CCCCN1C(=S)NCc1ccccc1` (configuration not stated), the viability is 94.7% (inactive).

In the case of `CCOc1ccc(S(=O)(=O)N(CC(=O)NCC(F)(F)F)Cc2ccco2)cc1`, the viability was 99.2% (inactive).

Turning to `O=C(CN1C(=O)NC2(CCCCCC2)C1=O)NCc1cccs1`, the viability was 102% (inactive).

As to `CCOC(=O)c1cccnc1NC(=O)c1ccncc1`, the viability was 101% (inactive).

For `N#Cc1ccc(C(=O)Nc2nc(-c3cccs3)c(C(=O)C(F)(F)F)s2)cc1`, the viability is 40.3% (inactive).

On to `Cc1ccc(C2=N/C(=C\c3ccc(OS(=O)(=O)c4ccc(C)cc4)cc3)C(=O)O2)cc1`, for which the viability is 92.6% (inactive).

Consider `CCCCOc1ccc(C(=O)NN2CCN(C)CC2)cc1`, for which the viability is 102% (inactive).

Take `Cc1ccc2sc(NNC(=O)c3ccc4c(c3)OCCO4)nc2c1C`: the viability is 68.3% (inactive).

On to `O=C(/C=C/c1ccccc1)c1ccccc1O`, for which the viability was 83.3% (inactive).
